# The supplement of paper PMC6555819
# Assays:
# Experiment in all cases: PBM binding z-score (relative to random genomic background probes); higher = stronger binding; sequences stand for … in GC…GCGATTGACAGCGTAGAATGAAGG
# [1] = system: FXR:RXRa (NR concentration 270 nM, RXRa partner concentration 90 nM)
# In short: (§1)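 Random background probes are the reference for binding z-scores. These scores derive from regression-normalized fluorescence on custom Agilent 4×180K protein-binding microarrays incubated 1 h with ligand-free nuclear receptor dimers. Binding was detected with antibodies against each partner (one per run).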
# [2] = system: LXRa:RXRa (NR concentration 270 nM, RXRa partner concentration 90 nM)
# In short: as §1
# [3] = system: LXRa homodimer (NR concentration 270 nM)
# In short: as §1
# [4] = system: LXRb:RXRa (NR concentration 270 nM, RXRa partner concentration 90 nM)
# In short: as §1
# [5] = system: LXRb homodimer (NR concentration 270 nM)
# In short: as §1
# [6] = system: PPARa:RXRa (NR concentration 270 nM, RXRa partner concentration 90 nM)
# In short: as §1
# [7] = system: PPARg:RXRa (NR concentration 180 nM, RXRa partner concentration 90 nM)
# In short: as §1
# [8] = system: PPARg:RXRa 270nM:90nM, anti-RXR (NR concentration 270 nM, RXRa partner concentration 90 nM)
# In short: as §1
# [9] = system: PPARg:RXRa 30nM:10nM, anti-RXR (NR concentration 30 nM, RXRa partner concentration 10 nM)
# In short: as §1
# [10] = system: PPARg:RXRa 90nM:30nM, anti-RXR (NR concentration 90 nM, RXRa partner concentration 30 nM)
# In short: as §1
# [11] = system: PPARg:RXRa DBDmut IVT, anti-RXR (DBD mutation: RXRa K156A/R161A, NR concentration 270 nM, RXRa partner concentration 90 nM)
# In short: as §1
# [12] = system: PPARg:RXRa IVT, anti-PPARg (NR concentration 270 nM, RXRa partner concentration 90 nM)
# In short: as §1
# [13] = system: PPARg DBDmut:RXRa IVT, anti-PPARg (DBD mutation: PPARg1 K132A/R137A, NR concentration 270 nM, RXRa partner concentration 90 nM)
# In short: as §1
# [14] = system: PPARg DBDmut IVT, anti-PPARg (DBD mutation: PPARg1 K132A/R137A, NR concentration 270 nM)
# In short: as §1
# [15] = system: PPARg homodimer (NR concentration 180 nM)
# In short: as §1
# [16] = system: PXR:RXRa (NR concentration 270 nM, RXRa partner concentration 90 nM)
# In short: as §1
# [17] = system: PXR homodimer (NR concentration 270 nM)
# In short: as §1
# [18] = system: RARa:RXR (NR concentration 270 nM, RXRa partner concentration 90 nM)
# In short: as §1
# [19] = system: RARa homodimer (NR concentration 270 nM)
# In short: as §1
# [20] = system: RARb:RXRa (NR concentration 270 nM, RXRa partner concentration 90 nM)
# In short: as §1
Sequence,PBM binding z-score [1],PBM binding z-score [2],PBM binding z-score [3],PBM binding z-score [4],PBM binding z-score [5],PBM binding z-score [6],PBM binding z-score [7],PBM binding z-score [8],PBM binding z-score [9],PBM binding z-score [10],PBM binding z-score [11],PBM binding z-score [12],PBM binding z-score [13],PBM binding z-score [14],PBM binding z-score [15],PBM binding z-score [16],PBM binding z-score [17],PBM binding z-score [18],PBM binding z-score [19],PBM binding z-score [20]
TCGTGTAGATCAGCAGGTTAAGAAAGCTGGCCAA,-0.188,0.0517,-0.312,0.0213,-0.844,0.437,-0.564,0.79,1.98,1.42,1.06,-0.357,-0.818,-0.881,0.306,-0.0142,-0.356,0.167,-0.19,-0.0644
CCGACTGGGTCATAAGGTTACCATAAGCCAGCCC,2.99,3.47,-0.00526,2.23,-0.614,4.14,5.19,5.46,2.95,4.86,5.16,5.58,0.678,0.517,2.93,2.45,0.189,4.18,0.218,3.38
CCGACTGGGCCAGAAAGGTTACCATACCATCCGG,0.387,0.792,-0.182,0.895,-0.545,1.88,0.92,0.91,0.0101,0.541,0.593,0.483,-0.91,-1.13,0.203,0.831,-0.302,1.83,-0.242,1.47
CGAGCTAGGTCAAGGACAGTGAATCTCCGCACGC,3.4,2.03,-0.283,1.22,-0.582,3.06,2.07,2.14,0.109,1.07,3.38,2.99,-0.96,-1.07,1.61,1.01,-0.22,2.02,0.121,3.74
CCTCGGAGGACAGAAGATCAGAGCTGTCCGCTTT,-0.222,-0.485,-0.602,-0.91,-1.2,-0.456,-0.0907,-0.214,-0.616,-0.38,-0.304,-0.633,-2.13,-1.48,-0.0483,-0.636,-0.786,-0.512,-0.276,0.386
ATCTCTAGGTAAAAGTTCAGTGTATCCCGAGGAT,0.805,1.47,1.82,1.14,0.968,4.08,7.71,8.23,7.05,9.47,2.32,3.71,1.69,1.72,1.66,2.25,2.23,1.53,1.59,2.5
CAAACTAGGTCACGAAAGATCAAAGTCGAATGAC,4.53,5,0.705,3.03,0.541,5.84,9.56,7.69,6.2,7.72,8.91,9.37,5.61,5.17,2.46,2.88,0.236,3.39,1.08,4.37
